# Experimental data as given in the supplement of paper PMC10338343.
# ± gives the standard deviation.
# Experiments:
# [1] = test system: MILI (PIWIL2) piRISC loaded with L1MC piRNA (26 nt); experiment: pre-steady-state target cleavage rate (min^-1); guide: L1MC piRNA 5'p-UAACUAAAUACUAUGCAAGCUGUAGG; higher = faster piRNA-guided slicing of the target;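 also: 1 nM active piRISC with 0.1 nM target library at 33 °C single turnover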
# Outline: (§1)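 At 33 °C in HEPES–potassium acetate buffer, a transcribed, DNA-blocked target RNA library […] was exposed for 0–8 or 0–960 min to 1 nM active affinity-purified piRISC carrying a single synthetic guide, with or without 500 nM GTSF1 partner protein. Uncleaved targets were sequenced and normalised to depth and to weakly complementary targets. With three trials pooled and k3 capped at 0.0001 min^-1, a burst-and-steady-state fit produced the pre-steady-state cleavage rate.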
# [2] = test system: EfPiwi piRISC loaded with L1MC piRNA (26 nt); experiment: pre-steady-state target cleavage rate (min^-1); auxiliary factor: 500 nM Ephydatia muelleri Gtsf1; guide: L1MC piRNA 5'p-UAACUAAAUACUAUGCAAGCUGUAGG; MIWI and MILI are mouse PIWI proteins and EfPiwi is from a freshwater sponge; tags in brackets are library labels; higher = faster piRNA-guided slicing of the target
# Outline: as §1
# [3] = auxiliary factor: 500 nM mouse GTSF1
# [4] = auxiliary factor: none (no GTSF1)
Sequence,"pre-steady-state target cleavage rate [1, 3]","pre-steady-state target cleavage rate [1, 4]",pre-steady-state target cleavage rate [2]
UCCUGGAUGUCCUUCGCAUAGUAUUUAGUUA,0.0676 ± 0.015,0.00538 ± 0.0022,0.01 ± 0.0052
UCCUCCUACAGCAUGCAUUGUAUUUAGUUA,0.217 ± 0.015,0.0102 ± 0.0027,0.0134 ± 0.0043
UCCUGCUACAGCUUGCAAAGUAUUUAGUUA,0.13 ± 0.012,0.00686 ± 0.0019,0.00608 ± 0.0019
UCCUGGAACAGCUUGGAAAGUAUUUAGUUA,0.125 ± 0.0077,0.00969 ± 0.0023,0.0164 ± 0.0053
UCCUGCUACAGCUUGCAUAGUAUAUUAGUUA,0.389 ± 0.042,0.00735 ± 0.0029,0.0185 ± 0.0079
UCCUCCUAGUCCUUGCAUAGUAUUUAGUUA,0.235 ± 0.018,0.00692 ± 0.0015,0.0173 ± 0.0063
UCCUCCGUACAGCUUGCAUAGUAUUUAGUUA,0.272 ± 0.014,0.0094 ± 0.0023,0.0578 ± 0.018
UCCUGGAACAGCUUGCUUACUAUUUAGUUA,0.0834 ± 0.011,0.0029 ± 0.0024,0.00758 ± 0.0029
UCCUGGAUCAGCUUGACAUAGUAUUUAGUUA,0.171 ± 0.019,0.00343 ± 0.0024,0.014 ± 0.0043
UCCUGGAACAGCUUGCAUUGUAUUUAGUUA,0.18 ± 0.014,0.00894 ± 0.0026,0.00926 ± 0.0026
UCCUGGAACAGCUUGCAAAGUAUAUAGUUA,0.116 ± 0.013,0.00404 ± 0.0021,0.00745 ± 0.0042
UCCUGGUACAGGUUGCUUAGUAUUUAGUUA,0.328 ± 0.022,0.0176 ± 0.0042,0.00576 ± 0.003
UCCUGGAACAGCAUGCAUAGUAUUUAGUAA,0.214 ± 0.019,0.00404 ± 0.0034,0.00384 ± 0.0023
UCCUCCUAACAGCUUGCAUAGUAUUUAGUUA,0.213 ± 0.018,0.0084 ± 0.0021,0.0133 ± 0.0051
UCCUGCUACAGCUUGCAUAAUAUUUAGUUA,0.363 ± 0.034,0.00537 ± 0.0019,0.00444 ± 0.0021
UCCUGGUACAGCAUGCAUAGUAAUUAGUUA,0.193 ± 0.025,0.013 ± 0.0032,0.00882 ± 0.0034
UCCUGGAUGUGCUUGCAUAGUAUUUAGUUA [g2:g20:cont:t1A],0.142 ± 0.013,0.00984 ± 0.0023,0.015 ± 0.0046
UCCUGCUACAGCUACCAUAGUAUUUAGUUA,0.233 ± 0.032,0.0038 ± 0.0024,0.00308 ± 0.0021
UCCUCCAUGAGCUUGCAUAGUAUUUAGUAA,0.169 ± 0.018,0.00406 ± 0.0021,0.00588 ± 0.0024
UCCUGCUACAGCUUCGAUAGUAUUUAGUAA,0.199 ± 0.03,0.00274 ± 0.0022,0.00315 ± 0.0026
UCCUGGAUCAGCGUGCAUAGUAUUUAGUUA,0.225 ± 0.015,0.00697 ± 0.0035,0.0619 ± 0.012
UCCUGGAACAGGUUGCAUAGUUUUUAGUUA,0.0335 ± 0.0065,0.00467 ± 0.0021,0.00366 ± 0.0018
UCCUGGAACACUUGCAUAGUAUUUAGUUA,0.194 ± 0.017,0.00651 ± 0.0021,0.0107 ± 0.0034
UCCUCCUACAGCUUGCUUAGUAUUUACUUA,0.179 ± 0.02,0.00341 ± 0.0022,0.00381 ± 0.003
UCCUGGAUGAGCUAGCAUUGUAUUUAGUUA,0.0518 ± 0.0092,0.00446 ± 0.0025,0.00519 ± 0.0032

Sequence,"pre-steady-state target cleavage rate [1, 3]","pre-steady-state target cleavage rate [1, 4]",pre-steady-state target cleavage rate [2]
UCCUGGAUCAGCUUGCAUAGUAUUUUAGUUA,0.23 ± 0.025,0.0107 ± 0.0028,0.0214 ± 0.0071
UCCUGGAUGUGCUUGCAUAGUAUUUAGGUUA,0.102 ± 0.019,0.00588 ± 0.0033,0.00262 ± 0.0021
UCCUCCUACAGCUUGCAUAGUAAUUUGUUA,0.111 ± 0.021,0.00269 ± 0.0026,0.00652 ± 0.0028
UCCUGGUACAGGUUGGAUAGUAUUUAGUUA,0.303 ± 0.043,0.00912 ± 0.0032,0.00482 ± 0.0022
UCCUGCUACACCUUGCAUUGUAUUUAGUUA,0.151 ± 0.014,0.0123 ± 0.004,0.00323 ± 0.0025
UCCUCCAACACCUUGCAUAGUAUUUAGUUA,0.192 ± 0.022,0.00554 ± 0.0024,0.00954 ± 0.0038
UCCUGGAACUCCUUGCAUAGUAUUUAGUUA,0.238 ± 0.02,0.00487 ± 0.0017,0.0352 ± 0.009
UCCUGCUUCAGCUUGCAUAGUAUUAAGUUA,0.13 ± 0.02,0.00279 ± 0.0026,0.00492 ± 0.0016
UCCUGGUAUAGCUUGCAUAGUAUUUAGUUA,0.252 ± 0.022,0.011 ± 0.0024,0.0287 ± 0.0075
UCCUGCUACAGCUAGCAUAGUAAUUAGUUA,0.284 ± 0.026,0.0047 ± 0.003,0.00598 ± 0.0018
UCCUGCUUCAGCUUGGAUAGUAUUUAGUUA,0.268 ± 0.015,0.0068 ± 0.002,0.0331 ± 0.007
UCCUGCUUCUGCUUGCAUAGUAUUUAGUUA,0.199 ± 0.016,0.00864 ± 0.0018,0.0112 ± 0.0038
UCCUCCUACAGCUUGCAUAGUUAUUUAGUUA,0.0152 ± 0.0067,0.00383 ± 0.0024,0.00556 ± 0.0031
UCCUCCUACAGUUUGCAUAGUAUUUAGUUA,0.299 ± 0.013,0.00895 ± 0.0021,0.0845 ± 0.021
UCCUGGUCAGCUUGCAUAGUAUUUAGUUA,0.269 ± 0.016,0.012 ± 0.0027,0.14 ± 0.027
UCCUGCUACAGCUUGGCAUAGUAUUUAGUUA,0.307 ± 0.051,0.00405 ± 0.0027,0.00928 ± 0.0031
UCCUGGUACAGCUUGGAUAGUAUAUAGUUA,0.316 ± 0.065,0.0066 ± 0.0032,0.00702 ± 0.0025
UCCUGCUACGGCUUGCAUAGUAUUUAGUUA,0.276 ± 0.021,0.00977 ± 0.0025,0.00972 ± 0.0027
UCCUGCUCACAGCUUGCAUAGUAUUUAGUUA,0.351 ± 0.019,0.0111 ± 0.0037,0.072 ± 0.016
UCCUGCUACAGCUAGCAUUGUAUUUAGUUA,0.225 ± 0.019,0.007 ± 0.0024,0.00762 ± 0.0028
UCCUGGAUGACGCUUGCAUAGUAUUUAGUUA,0.211 ± 0.022,0.00493 ± 0.0037,0.0537 ± 0.014
UCCUGGAUGUCGAUGCAUAUUAUUUAGUUA,0.016 ± 0.0043,0.00389 ± 0.0019,0.0047 ± 0.0036
UCCUGGUACAGCUCUGCAUAGUAUUUAGUUA,0.243 ± 0.018,0.00792 ± 0.0029,0.0139 ± 0.0042
UCCUGGAUGAGCUUGCAUAGUAUUGAGUUA,0.164 ± 0.036,0.00369 ± 0.0027,0.00461 ± 0.0019
UCCUGGAUGUCCUUGCACAGUAUUUAGUUA,0.145 ± 0.028,0.00389 ± 0.0023,0.00454 ± 0.0024
